Hits are enriched below; roughly 3.3% of the tested compounds scored in any of these assays.
TsaE inh = qHTS Assay for Inhibitors of YjeE | tRNA threonylcarbamoyladenosine biosynthesis protein TsaE (Escherichia coli (strain … | hit rate 0.05% among 71,000 | Potency, µM | purified YjeE enzyme, qHTS inhibition assay
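Fluorescence polarization of a BODIPY Texas Red–ADP probe (2 uM) bound to purified YjeE (10 uM) was read after 15 min room-temperature incubation with compounds. Loss of polarization marks inhibitors; ADP serves as titrated control.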
Tau fil binding = qHTS Assay for Tau Filament Binding. Microtubule-associated protein tau (Homo sapiens), P10636. recombinant tau filaments, thioflavin S fluorescence, 15 h; filaments grown with octadecylsulfate alongside compound. Potency, µM (top dose mostly 57.1 µM). hit rate 2% among 71,000. AID 596, 2007;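 note: actives lower thioflavin S fluorescence by blocking filaments or displacing dye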
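Recombinant tau protein (human, 1 uM final) plus 30 uM ODS in HEPES pH 7.4 with NaCl, DTT and thioflavine S. Compound present from the start; fluorescence at 510 nm after 15 h, 37 C.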
Pol III holo inh = qHTS Assay for Inhibitors of DNA Polymerase III Holoenzyme System. reconstituted DNA polymerase III holoenzyme replication, biochemical. Potency, µM (series often up to 57.1 µM). hit rate 0.25% among 71,000. AID 603, 2007
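Reconstituted *E. coli* holoenzyme (0.35 nM Pol III, 1 nM beta, 154 nM SSB, 2 nM primase) was preincubated with compound for 15 min at RT. Synthesis on 1.4 nM ssM13Gori ran 35 min, then was stopped with PicoGreen/EDTA and read as dsDNA fluorescence.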
Hsp90 Hop PPI = qHTS Assay for Disrupters of an Hsp90 Co-Chaperone Interaction | Hsp90 C-terminal peptide / TPR2A (Hop) interaction, human | AlphaScreen TPR2A-His6 binding biotin-Hsp90 C-terminal peptide | Potency, µM (series often up to 57 µM) | hit rate 0.44% among 71,000; active = well fitted curve in either direction with a large enough effect; inconclusive = small, poorly fitted or top-dose-only effect, or another doubt
ALOX15 inhib = qHTS Assay for Inhibitors of 15-hLO (15-human lipoxygenase); hit rate 1.4% among 74,000; Polyunsaturated fatty acid lipoxygenase ALOX15 (Homo sapiens), P16050; Potency, µM (titrated, usually from 57.1 µM), actives largely listed as inhibitors; purified 15hLO-1, xylenol orange hydroperoxide absorbance; note: nearly all actives have a fitted effect of over 55% in size
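40 nM 15hLO-1 + cpd, 15 min RT; start w/ 50 uM AA (final), 6 min RT; stop/detect w/ 200 uM XO + 300 uM Fe(II) in 50 mM H2SO4, 30 min; A573/A405. Buffer 25 mM Hepes pH 7.5, 0.01% Triton X-100. No-enzyme wells as negative control.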
Of the large screens only hits and unclear results are named; the others gave an inactive call; ! = a repeat was not active. Unless noted, calls come from the whole dose curve; as a rule, active = well fitted curve in the direction sought with a large enough effect; inconclusive = small, poorly fitted or top-dose-only effect, or another doubt; inactive = no such curve, though single readings can be large; an effect the other way counts as inactive or inconclusive.

O=C(NC1CCCCC1)c1cnn2c(C(F)(F)F)cc(-c3ccco3)nc12	Tau fil binding 10µM, ALOX15 inhib 25µM
COC(=O)C1C(=O)C2=C(CC1C)NC(C)=C(C(=O)OC1CCCCC1)C2c1ccc(N(C)C)cc1 (stereo not drawn)	Tau fil binding 25.1µM, Hsp90 Hop PPI inconclusive, ALOX15 inhib 15.8µM
CC(=O)c1cc2c(cc1O)OC(C)(C)C=C2	none (no result: TsaE inh, Tau fil binding, Pol III holo inh, Hsp90 Hop PPI)
COc1cc(C2c3c(oc4ccccc4c3=O)C(=O)N2c2ccc(C)cn2)ccc1O (stereo not drawn)	Tau fil binding 12.6µM
CC1(C)Cc2c(c(-c3ccco3)[nH]c(=O)c2C#N)CO1	none
Cn1c(=O)c(-c2cc(F)cc(F)c2)nc2cnc(Oc3ccccc3)nc21	Tau fil binding 13µM
CC(C)=CCNc1ncnc2c1c(C#N)cn2[C@H]1O[C@@H](CO)[C@@H](O)[C@@H]1O	none
Cc1ccc(C(=O)C2CCN(CC(=O)Nc3ccc(N(C)C)cc3)CC2)cc1	Tau fil binding 20µM
COc1ccc(C(=O)CSc2nnc(-c3ccc(S(=O)(=O)N4CCOCC4)cc3)o2)cc1	none
O=C(Nc1c(F)cc(F)cc1Br)c1ccco1	Tau fil binding 15.8µM
CCN(CC)CCOC(=O)C1(c2ccc([N+](=O)[O-])cc2)CCCC1	Tau fil binding 12.6µM!, ALOX15 inhib inconclusive
COc1cc2c(cc1NC(=O)CSCC(=O)O)oc1ccccc12	none
COc1ccc(CNc2ccnc(-c3ccoc3)n2)c(OC)c1	none
CN1CCc2c(cc(O)c(O)c2Cl)[C@H](c2cccc(Cl)c2)C1	Hsp90 Hop PPI 13µM, ALOX15 inhib 16µM
CCCN1C[C@@H](CSC)C[C@H]2c3cccc4[nH]cc(c34)C[C@@H]21	none
CCC/C=C/C1C(=O)C2OC2C2(OCC(CC)(CC)CO2)C1CO (stereo not drawn)	none (no result: TsaE inh, Tau fil binding, Pol III holo inh, Hsp90 Hop PPI)
CCCCN(C)c1nc(-c2ccco2)c2c(c1C#N)CC(C)(C)OC2	Hsp90 Hop PPI 25µM, ALOX15 inhib inconclusive
FC(F)C(F)(F)C1=CC(c2cccs2)=NCCN1	Tau fil binding 16µM
COc1ccc(CNc2ccnc(-c3c(C)noc3C)n2)c(OC)c1	ALOX15 inhib 25µM
O=[N+]([O-])c1cccc2c[nH]nc12	Tau fil binding inconclusive, Pol III holo inh 15.8µM
c1cnc2c(c1)ccc1cccnc12	Hsp90 Hop PPI 0.631µM
CN(C)CCCN1c2ccc(O)cc2Sc2ccc(Cl)cc21	Tau fil binding 3.16µM
CN(O)/C=c1/ccc2c(n1)C(=O)C=CC=2	Hsp90 Hop PPI 2µM
CCc1ccccc1OC[C@@H](O)CN[C@H]1CCCc2ccccc21	Tau fil binding 13µM
COc1ccc(C2c3c(oc4ccccc4c3=O)C(=O)N2c2ccccn2)cc1 (stereo not drawn)	none
Cc1ccccc1CNc1ncnc2c1ncn2[C@@H]1O[C@@H](CO)[C@H](O)[C@@H]1O	none
O[C@@H](c1cc(C(F)(F)F)nc2c(Cl)cc(Cl)cc12)[C@@H]1CCCCN1	none
O=C(O)/C=C\C(=O)Nc1ccc2c(c1)-c1ccccc1C2	none
Cc1[nH]n(-c2ccccc2)c(=O)c1/C=N/O	none
Cc1cc(C)n2nc3nc(N4CCCCC4)nc(-c4ccco4)c3c2n1	Tau fil binding 20µM, Hsp90 Hop PPI inconclusive, ALOX15 inhib 16µM
N#CCCn1c(=O)c(-c2cc(F)cc(F)c2)nc2cnc(Nc3ccccc3)nc21	none
COc1ccc(CCn2c(-c3ccco3)nc3nc4ccccc4nc32)cc1	Tau fil binding 13µM
O=C1C(Cl)=C(N2CCCCC2)C(=O)N1c1ccccc1Cl	Hsp90 Hop PPI inconclusive, ALOX15 inhib inconclusive
CN1CCN(c2ncnc3ccc(-c4cccc(NS(C)(=O)=O)c4)cc23)CC1	none
O=C(Nc1ccncc1)C1COc2ccccc2O1 (stereo not drawn)	none
Cc1ccc(S(=O)(=O)O[C@H]2C[C@@H](C(C)(C)C)CC[C@@H]2c2ccccc2)cc1	none
CN(CCc1ccccn1)c1ccc2c(c1)C(=O)c1ccccc1-2	Tau fil binding 4µM, Hsp90 Hop PPI inconclusive
Cc1ccc(N2C(=O)c3oc4ccccc4c(=O)c3C2c2cccc(O)c2)nc1 (stereo not drawn)	Tau fil binding 25.1µM, ALOX15 inhib inconclusive
Clc1ccc2c(c1)N=C(N1CCNCC1)c1ccccc1N2	Tau fil binding 40µM
C=C(C)CSc1nc(N)c(C#N)c(-c2ccc(C)cc2)c1C#N	Hsp90 Hop PPI inconclusive, ALOX15 inhib 32µM
